# KCNQ2 enhance: KCNQ2 (rat) channel potentiation. O88943. CHO-K1 KCNQ2, FluxOR thallium flux fluorescence; hits give high values. B-score at 10 µM. actives 0.54% (n = 310,000). AID 2239;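 active means fluorescence ratio B-score at least 3 SD of library B-scores, with initial fluorescence B-score within 3 of them, cut at about 5.3 in these data; same plate scores as AID 2156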;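 further: B-score of peak minus minimum over baseline fluorescence ratio after K+ and Tl+ stimulus; positive B-score means potentiation of KCNQ2 with more thallium influx and brighter signal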
# KCNQ2 inh: KCNQ2 (rat) channel inhibition. O88943. CHO-K1 KCNQ2, FluxOR thallium flux, 20 min; hits give low values. B-score at 10 µM. actives 1.1% (n = 310,000);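 active means fluorescence ratio B-score at most minus 3 library SDs, with starting brightness B-score within 2 library SDs, cut at about -5.5 in these data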
# * = called active by the depositor; i = inactive; x = no result shown. Compounds with a hit are over-represented: about 1.6% of the library has one in this group of screens.
SMILES,KCNQ2 enhance,KCNQ2 inh
O=C(CN1CCN(c2ccccn2)CC1)Nc1cccc(Cl)c1Cl,-7.2,-7.2*
CC(=O)Nc1ccc(NS(=O)(=O)c2c(Cl)cccc2Cl)cc1,x,i
Cc1cc(C)c2cc(C(c3nnnn3C3CCCC3)N3CCOCC3)c(=O)[nH]c2c1 (stereo not drawn),-6,-6*
CN(Cc1ccccc1)C(=S)NC(=O)c1cccs1,2.2,i
CC1CN(C(=O)CCC(=O)NCc2ccc(F)cc2)c2ccccc2S1 (stereo not drawn),x,i
COc1ccccc1N(CC(=O)NCCSCc1ccc(Cl)cc1)S(C)(=O)=O,0.05,i
Cc1ccc(NC(=O)NCCN2CCCCC2)cc1C,0.73,i
CCSc1ncc(/C=N/Nc2ccc(F)cc2)n1C,-8.5,-8.5*
Cc1ccc2cc(C(c3nnnn3C3CCCC3)N(Cc3ccccc3)Cc3ccco3)c(=O)[nH]c2c1 (stereo not drawn),x,i
CC1C(=O)C(C)C(c2ccc(Br)cc2)NC1c1ccc(Br)cc1 (stereo not drawn),-6.3,-6.3*
CN(Cc1ccc(F)cc1)C(=O)C(Cc1ccccc1)NC(=O)c1ccccc1 (stereo not drawn),x,i
CN(c1cccc2cccnc12)S(=O)(=O)c1ccccc1,0.41,i
COc1cc2cc(C(c3nnnn3C3CCCC3)N3CCCCCC3)c(=O)[nH]c2cc1OC (stereo not drawn),-11,-11*
CC(C)Cn1c(-c2ccco2)csc1=Nc1cccnc1,-6.3,-6.3*
CCOc1ccc(NC(=O)CN(C)C(=O)CC(NC(=O)c2ccccc2)c2ccccc2)cc1OCC (stereo not drawn),0.68,i
Cc1sc(NC(=O)CN2CCOCC2)c(C(=O)c2ccccc2)c1C,x,i
CN1N=C(C(=O)N2CCCC(N3CCN(c4ccc(F)cc4)CC3)C2)CCC1=O (stereo not drawn),x,i
O=C(CCc1ccc(CCC(=O)c2cccs2)s1)c1cccs1,-6.8,-6.8*
COc1cc(C(=S)N2CCOCC2)ccc1OS(=O)(=O)c1ccccc1[N+](=O)[O-],1.4,i
CCc1cccc(CC)c1NC(=O)c1cc(CN2C(=O)c3ccccc3C2=O)ccc1OC,-8,-8*
O=C(c1ccc(-c2cccc(C(F)(F)F)c2)o1)N1CCCCCCC1,-6.2,-6.2*
O=C(C1COc2ccccc2O1)N1CCN(c2ccccc2F)CC1 (stereo not drawn),x,i
CN(c1ccccc1)S(=O)(=O)c1cccc(C(=O)OCC(=O)NCc2ccco2)c1,1.3,i
O=C(Nc1ccccc1)C1=C[C@@H](C2CC2)C[C@@H](OCc2ccc(CO)cc2)O1,x,i
COc1cc2nc(Nc3ccc(C)c(C)c3)nc(N)c2cc1OC,x,i
SMILES,KCNQ2 enhance,KCNQ2 inh
O=C(Nc1cccc(S(=O)(=O)N2CCCCC2)c1)c1ccc([N+](=O)[O-])o1,8.5*,i
C=CCNC(=S)NNC(=O)c1ccc([N+](=O)[O-])cc1,x,i
O=C(COc1ccccc1)N(Cc1ccco1)c1ccc(O)cc1,x,i
Cc1cc(C)c(S(=O)(=O)c2cccc(Cl)c2)c(Cl)n1,x,i
CN(C)c1cc(Nc2ccc(O)cc2)c([N+](=O)[O-])c2nonc12,x,i
Clc1ccccc1OCc1nnc(-c2ccccc2Br)o1,x,i
O=C(NC(NCc1cccnc1)C(Cl)(Cl)Cl)c1cccc2ccccc12 (stereo not drawn),-6.3,-6.3*
CCC(C(=O)N/N=C(\C)c1cccnc1)c1ccccc1 (stereo not drawn),0.44,i
CSCCC(NC(=O)c1ccco1)C(=O)N(C)CC(=O)Nc1c(Cl)cccc1Cl (stereo not drawn),0.67,i
O=C(OCc1cccc(F)c1)c1ccc2c(=O)n3c(nc2c1)CCC3,2.2,i
CCONc1ncnc2nonc12,0.41,i
CCn1nc(CC(C)C)cc1C(=O)N1CCCC(Nc2ccc(OC)cc2)C1 (stereo not drawn),0.65,i
O=C(NCC1CCN(Cc2ccc(F)cc2)CC1)C1CCCN(c2ncnc3c2nc2n3CCCCC2)C1 (stereo not drawn),x,i
COc1ccc(S(=O)(=O)N2CCCC(C(=O)N3CCOCC3)C2)cc1Cl (stereo not drawn),-5.6,-5.6*
COc1ccc(Br)cc1S(=O)(=O)N1CCOCC1,2,i
O=S1(=O)C=C(SCc2ccc(F)cc2)Nc2ccccc21,x,i
COc1ccc(C(=O)Nc2cccc3ccccc23)cc1,x,i
CCOC(=O)c1cc2c(=O)n3ccccc3nc2n(Cc2ccco2)c1=NC(=O)c1cccnc1,-7.1,-7.1*
Cc1onc(-c2ccccc2)c1C(=O)NCCc1c[nH]c2ccccc12,-5.7,-5.7*
Cc1cccc(NCc2cccc3ccccc23)n1,-5.9,-5.9*
CC(C(=O)NC1CCCCCC1)c1ccc([N+](=O)[O-])cc1 (stereo not drawn),1.7,i
CC(C)(C)c1ccc(C(=O)Nc2ccc(O)c3c(=O)cc(-c4ccccc4Cl)oc23)cc1,-7,-7*
COCCNC(=O)c1cnn2c(C(F)(F)F)cc(-c3ccc(C)cc3)nc12,0.71,i
O=S(=O)(c1cc(F)ccc1F)N1CCC2(CC1)OCCO2,x,i
CC(=O)N1c2ccc3ccccc3c2C(C)CC12CCCCC2 (stereo not drawn),-6.6,-6.6*
SMILES,KCNQ2 enhance,KCNQ2 inh
O=C(NC(=S)NCc1ccccc1)c1ccccc1F,0.78,i
O=c1[nH]c(SCc2cccc(Cl)c2)nc2[nH]ncc12,0.66,i
Cn1c2ccccc2c2c(C(=O)O)cn(C3CCCC3)c(=O)c21,x,i
COc1ccc2nc3oc(C(=O)N4CCN(c5cccc(C(F)(F)F)c5)CC4)cc3cc2c1,x,i
O=C(Nc1ccccc1F)C1CC1c1ccccc1 (stereo not drawn),4.2,i
CC(=N\Nc1ccccc1)/C(=N/O)C(=O)Nc1ccccc1,-6,-6*
CCOc1ccccc1NC(=O)C(OC(=O)c1ccc(CC)cc1)c1ccccc1 (stereo not drawn),-6.4,-6.4*
Cc1ccc(Cl)cc1N1CCN(C(=O)C2(S(=O)(=O)c3ccc(Cl)cc3)CC2)CC1,-6.2,-6.2*
Cc1nc(NCCCO)c(C#N)c2c1COC(C)(C)C2,x,i
O=C(COC(=O)Cc1ccccc1F)NCCNC(=O)COC(=O)Cc1ccccc1F,2.4,i
O=C(O)CCC1c2cc3c4cc2OC2Oc5cc6c(cc51)C(CCC(=O)O)c1cc5c7cc1OC(O6)c1cc6cc(c1)Oc1cc(cc(C(=O)O)c1)Oc1cc8cc(c1)C(Oc1cc(c(cc1C5CCC(=O)O)C3CCC(=O)O)OC(O4)c1cc(cc(c1)Oc1cc(cc(C(=O)O)c1)O8)Oc1cc(cc(C(=O)O)c1)Oc1cc(cc2c1)Oc1cc(cc(C(=O)O)c1)O6)O7 (stereo not drawn),1.3,i
CC(C)CC(NC(=O)OC(C)(C)C)C(=O)O (stereo not drawn),x,i
O=C1CC(SCCO)C(=O)N1c1ccc(Oc2ccccc2)cc1 (stereo not drawn),0.88,i
Cc1cc(C(=O)Nc2ccc3[nH]ccc3c2)no1,0.83,i
COC(=O)C1(C)NC(c2ccc(O)cc2)C2C(=O)N(c3ccc(C)cc3)C(=O)C21 (stereo not drawn),x,i
O=C(c1cnn2c(C(F)(F)F)cc(-c3ccc(F)cc3)nc12)N1CCc2ccccc2C1,-6.3,-6.3*
Cc1ccc(NC(=O)c2sc3nc(C)nc(N4CCN(c5ccccn5)CC4)c3c2C)c(C)c1,x,i
O=C(CSc1nc2c(c(=O)[nH]1)CCCC2)Nc1ccc(Cl)cc1F,x,i
CCSc1nc2c(c(-c3ccc(C)o3)c1C#N)CCCC2,x,i
c1ccc(Cn2c(CNc3nc4ccccc4n3CCN3CCCCC3)nc3ccccc32)cc1,-7.3,-7.3*
CCCCSc1nc(C)cc(SCC(=O)N/N=C/c2cccc(OC)c2O)n1,6.3*,i

# Compound activity from PubChem BioAssay.
